According to PubChem BioAssay (NCATS):
The source made the active and inactive calls. Calls come from the whole dose curve; as a rule, active = well fitted curve in the direction sought with a large enough effect; inconclusive = small, poorly fitted or top-dose-only effect, or effect the other way, or another doubt; inactive = no such curve, though single readings can be large or run the other way.

Assay: qHTS for Inhibitors of Cell Surface uPA Generation: Validation Assay (AID 493164);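 note: RAW 264.7 macrophage cells exposed to compound for 18 h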
Conditions: mouse cells, plasminogen activation; series mostly up to 38.3 µM
Summary of the method: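 Compounds are titrated over seven points (2.45 nM–38.3 uM final) onto pre-plated RAW 264.7 cells and incubated for 18 h. Retained intracellular ATP, measured with ATP-Lite, indicates blocked lethal factor entry.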

SMILES | outcome
CCCC[N+]1(C)C2CC(OC(=O)[C@H](CO)c3ccccc3)CC1C1OC12 (some centres not stated) | inactive
CC(N)Cc1c[nH]c2ccc(O)cc12 (configuration not stated) | inactive
c1ccc2cc(CC3=NCCN3)ccc2c1 | inactive
OCc1cnc[nH]1 | inactive
CC(C)NP(=O)(NC(C)C)OP(=O)(NC(C)C)NC(C)C | inactive
COc1ccc2c(c1)/C(=C/c1cnc[nH]1)C(=O)N2 | inactive
COc1ccc(CNC(=O)/C=C/c2ccc3[nH]cc(CCN(C)C)c3c2)cc1 | inactive
CO[C@H]1CC=C2CCN3CCC4=C(CC(=O)OC4)[C@]23C1 | inactive
CN1CC[C@@]2(C)c3cc(O)ccc3N(C)C12 (some centres not stated) | inactive
C[N+](C)(C)CC#CCOC(=O)Nc1cccc(Cl)c1 | inactive
Oc1ccc2c3c1O[C@H]1c4oc5ccccc5c4C[C@@]4(O)C(C2)N(CC2CC2)CCC314 (some centres not stated) | inactive
CN1CCC(c2c[nH]c3ccc(O)cc23)CC1 | inactive
COC(=O)N1CCN(C(=O)Cc2ccc(Cl)c(Cl)c2)C(CN2CCCC2)C1 (configuration not stated) | inactive
Cc1cc([C@@H]2CCCN2C)on1 | inactive
NC(N)=Nc1ccc2[nH]c3c(c2c1)C[C@@]1(O)[C@H]2Cc4ccc(O)c5c4[C@@]1(CCN2CC1CC1)[C@H]3O5 | inactive
Nc1ccc(CCN2CCN(c3cccc(C(F)(F)F)c3)CC2)cc1 | inactive
Cc1[nH]c2ccc(O)cc2c1CCN | inactive
CC(=O)c1c(O)c(C)c(O)c(Cc2c(O)c3c(c(C(=O)/C=C/c4ccccc4)c2O)OC(C)(C)C=C3)c1O | inactive
C=CCN1CC[C@]23c4c5ccc(O)c4O[C@H]2/C(=N/NC(=O)c2ccccc2)CC[C@@]3(O)[C@H]1C5 | inactive
CC(N)Cc1c[nH]c2ccc(OCc3cccs3)cc12 (configuration not stated) | inactive
NC(C(=O)O)c1cc(=O)[nH]o1 (configuration not stated) | inactive
CN(N=O)c1cc(O)ccc1O | inactive
